The values that follow come from paper PMC11006913.

Holding throughout (test): PBM; 200 nM protein, PBS
Conditions in all cases: dsDNA, one strand shown

The target of experiment [1] is CRX (Homo sapiens, UniProt O43186 26-111).
In experiment [2] the target is CRX (Homo sapiens, UniProt O43186 26-111, E42D).
Experiment [3] has as its target CRX (Homo sapiens, UniProt O43186 26-111, R41L).

Chain of CRX (Homo sapiens, UniProt O43186 26-111, E42D) (O43186 26-111 E42D): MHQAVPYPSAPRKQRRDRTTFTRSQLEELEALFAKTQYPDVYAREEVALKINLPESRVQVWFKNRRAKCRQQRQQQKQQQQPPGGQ
Chain of CRX (Homo sapiens, UniProt O43186 26-111) (O43186 26-111): as the sequence (O43186 26-111 E42D) above, with D17E counted along it
Chain of CRX (Homo sapiens, UniProt O43186 26-111, R41L) (O43186 26-111 R41L): as the sequence (O43186 26-111 E42D) above, with R16L, D17E counted along it

Take AATCCAAC: the binding signal is 10.9 upbm affinity estimate (log intensity, higher = more binding, comparable within an allelic series) with CRX [1]; 10.8 upbm affinity estimate (log intensity, higher = more binding, comparable within an allelic series) in the experiment with CRX [2]; 10.7 upbm affinity estimate (log intensity, higher = more binding, comparable within an allelic series) in the experiment with CRX [3].
As for ATTTAAGA, the binding signal is 11.1 upbm affinity estimate (log intensity, higher = more binding, comparable within an allelic series) with CRX [1]; 10.8 upbm affinity estimate (log intensity, higher = more binding, comparable within an allelic series) in the experiment with CRX [2]; 10.4 upbm affinity estimate (log intensity, higher = more binding, comparable within an allelic series) with CRX [3].
In the case of CATGACAG, the binding signal was 8.34 upbm affinity estimate (log intensity, higher = more binding, comparable within an allelic series) with CRX [1]; 8.16 upbm affinity estimate (log intensity, higher = more binding, comparable within an allelic series) with CRX [2]; 8.25 upbm affinity estimate (log intensity, higher = more binding, comparable within an allelic series) in the experiment with CRX [3].
With CTTGCTAC, the binding signal with CRX [1] was 8.21 upbm affinity estimate (log intensity, higher = more binding, comparable within an allelic series); in the experiment with CRX [2] it was 8.34 upbm affinity estimate (log intensity, higher = more binding, comparable within an allelic series); in the experiment with CRX [3], 8.28 upbm affinity estimate (log intensity, higher = more binding, comparable within an allelic series).
In the case of GCGTGCAC, the binding signal was 8.43 upbm affinity estimate (log intensity, higher = more binding, comparable within an allelic series) in the experiment with CRX [1]; 8.37 upbm affinity estimate (log intensity, higher = more binding, comparable within an allelic series) in the experiment with CRX [2]; 8.37 upbm affinity estimate (log intensity, higher = more binding, comparable within an allelic series) in the experiment with CRX [3].
On to ACGGTCCG, for which the binding signal is 8.25 upbm affinity estimate (log intensity, higher = more binding, comparable within an allelic series) with CRX [1]; 8.46 upbm affinity estimate (log intensity, higher = more binding, comparable within an allelic series) in the experiment with CRX [2]; 8.16 upbm affinity estimate (log intensity, higher = more binding, comparable within an allelic series) with CRX [3].
AATCTCCC: the binding signal was 10.7 upbm affinity estimate (log intensity, higher = more binding, comparable within an allelic series) in the experiment with CRX [1]; 10.4 upbm affinity estimate (log intensity, higher = more binding, comparable within an allelic series) in the experiment with CRX [2]; 10.6 upbm affinity estimate (log intensity, higher = more binding, comparable within an allelic series) in the experiment with CRX [3].
In the case of CAGGAACG, the binding signal was 8.49 upbm affinity estimate (log intensity, higher = more binding, comparable within an allelic series) with CRX [1]; 8.54 upbm affinity estimate (log intensity, higher = more binding, comparable within an allelic series) with CRX [2]; 8.36 upbm affinity estimate (log intensity, higher = more binding, comparable within an allelic series) in the experiment with CRX [3].
Turning to GATTATAA, the binding signal is 12.7 upbm affinity estimate (log intensity, higher = more binding, comparable within an allelic series) with CRX [1]; 12.6 upbm affinity estimate (log intensity, higher = more binding, comparable within an allelic series) with CRX [2]; 12.6 upbm affinity estimate (log intensity, higher = more binding, comparable within an allelic series) with CRX [3].
Turning to GGGTGGCA, the binding signal was 8.24 upbm affinity estimate (log intensity, higher = more binding, comparable within an allelic series) with CRX [1]; 8.24 upbm affinity estimate (log intensity, higher = more binding, comparable within an allelic series) in the experiment with CRX [2]; 8.32 upbm affinity estimate (log intensity, higher = more binding, comparable within an allelic series) with CRX [3].
Turning to CACGGCGA, the binding signal with CRX [1] was 8.27 upbm affinity estimate (log intensity, higher = more binding, comparable within an allelic series); with CRX [2], 8.25 upbm affinity estimate (log intensity, higher = more binding, comparable within an allelic series); in the experiment with CRX [3], 8.27 upbm affinity estimate (log intensity, higher = more binding, comparable within an allelic series).
Regarding ACTAATCT, the binding signal is 13.1 upbm affinity estimate (log intensity, higher = more binding, comparable within an allelic series) with CRX [1]; 13.1 upbm affinity estimate (log intensity, higher = more binding, comparable within an allelic series) with CRX [2]; 12.7 upbm affinity estimate (log intensity, higher = more binding, comparable within an allelic series) with CRX [3].
As for CCACCGAG, the binding signal was 8.14 upbm affinity estimate (log intensity, higher = more binding, comparable within an allelic series) with CRX [1]; 8.21 upbm affinity estimate (log intensity, higher = more binding, comparable within an allelic series) with CRX [2]; 8.2 upbm affinity estimate (log intensity, higher = more binding, comparable within an allelic series) with CRX [3].
Turning to CGCGGCAG, the binding signal is 8.09 upbm affinity estimate (log intensity, higher = more binding, comparable within an allelic series) with CRX [1]; 8.17 upbm affinity estimate (log intensity, higher = more binding, comparable within an allelic series) with CRX [2]; 8.17 upbm affinity estimate (log intensity, higher = more binding, comparable within an allelic series) with CRX [3].
With AAGGGTGG, the binding signal with CRX [1] is 8.2 upbm affinity estimate (log intensity, higher = more binding, comparable within an allelic series); with CRX [2] it was 8.31 upbm affinity estimate (log intensity, higher = more binding, comparable within an allelic series); with CRX [3], 8.33 upbm affinity estimate (log intensity, higher = more binding, comparable within an allelic series).
With GGTCGAAC, the binding signal is 8.09 upbm affinity estimate (log intensity, higher = more binding, comparable within an allelic series) in the experiment with CRX [1]; 8.11 upbm affinity estimate (log intensity, higher = more binding, comparable within an allelic series) with CRX [2]; 8.1 upbm affinity estimate (log intensity, higher = more binding, comparable within an allelic series) in the experiment with CRX [3].
On to GACCGAAC, for which the binding signal in the experiment with CRX [1] is 7.97 upbm affinity estimate (log intensity, higher = more binding, comparable within an allelic series); in the experiment with CRX [2], 8.09 upbm affinity estimate (log intensity, higher = more binding, comparable within an allelic series); with CRX [3] it was 8.18 upbm affinity estimate (log intensity, higher = more binding, comparable within an allelic series).
Consider CGGGACCC, for which the binding signal with CRX [1] was 8.17 upbm affinity estimate (log intensity, higher = more binding, comparable within an allelic series); with CRX [2], 8.21 upbm affinity estimate (log intensity, higher = more binding, comparable within an allelic series); with CRX [3], 8.21 upbm affinity estimate (log intensity, higher = more binding, comparable within an allelic series).
Regarding AAGATTAT, the binding signal was 12.9 upbm affinity estimate (log intensity, higher = more binding, comparable within an allelic series) in the experiment with CRX [1]; 12.8 upbm affinity estimate (log intensity, higher = more binding, comparable within an allelic series) in the experiment with CRX [2]; 12.8 upbm affinity estimate (log intensity, higher = more binding, comparable within an allelic series) in the experiment with CRX [3].
As to AAATCCAA, the binding signal is 11.2 upbm affinity estimate (log intensity, higher = more binding, comparable within an allelic series) in the experiment with CRX [1]; 11 upbm affinity estimate (log intensity, higher = more binding, comparable within an allelic series) with CRX [2]; 11 upbm affinity estimate (log intensity, higher = more binding, comparable within an allelic series) with CRX [3].
As for GCAACCGC, the binding signal with CRX [1] is 8.47 upbm affinity estimate (log intensity, higher = more binding, comparable within an allelic series); in the experiment with CRX [2], 8.38 upbm affinity estimate (log intensity, higher = more binding, comparable within an allelic series); with CRX [3] it was 8.34 upbm affinity estimate (log intensity, higher = more binding, comparable within an allelic series).
GCAGATCA: the binding signal is 10.3 upbm affinity estimate (log intensity, higher = more binding, comparable within an allelic series) with CRX [1]; 10 upbm affinity estimate (log intensity, higher = more binding, comparable within an allelic series) in the experiment with CRX [2]; 9.94 upbm affinity estimate (log intensity, higher = more binding, comparable within an allelic series) with CRX [3].
TGCGTCCA: the binding signal was 8.29 upbm affinity estimate (log intensity, higher = more binding, comparable within an allelic series) with CRX [1]; 8.26 upbm affinity estimate (log intensity, higher = more binding, comparable within an allelic series) in the experiment with CRX [2]; 8.23 upbm affinity estimate (log intensity, higher = more binding, comparable within an allelic series) in the experiment with CRX [3].
Regarding GGGAGACA, the binding signal was 8.13 upbm affinity estimate (log intensity, higher = more binding, comparable within an allelic series) in the experiment with CRX [1]; 8.2 upbm affinity estimate (log intensity, higher = more binding, comparable within an allelic series) with CRX [2]; 8.26 upbm affinity estimate (log intensity, higher = more binding, comparable within an allelic series) with CRX [3].
ATAACCCC: the binding signal with CRX [1] is 10.6 upbm affinity estimate (log intensity, higher = more binding, comparable within an allelic series); with CRX [2], 10.4 upbm affinity estimate (log intensity, higher = more binding, comparable within an allelic series); with CRX [3], 10.2 upbm affinity estimate (log intensity, higher = more binding, comparable within an allelic series).
For GCTTAAGC, the binding signal in the experiment with CRX [1] is 12.8 upbm affinity estimate (log intensity, higher = more binding, comparable within an allelic series); in the experiment with CRX [2], 12.7 upbm affinity estimate (log intensity, higher = more binding, comparable within an allelic series); in the experiment with CRX [3] it was 11.7 upbm affinity estimate (log intensity, higher = more binding, comparable within an allelic series).
Regarding GGCGTCCC, the binding signal with CRX [1] was 8.17 upbm affinity estimate (log intensity, higher = more binding, comparable within an allelic series); with CRX [2], 8.13 upbm affinity estimate (log intensity, higher = more binding, comparable within an allelic series); with CRX [3], 8.1 upbm affinity estimate (log intensity, higher = more binding, comparable within an allelic series).
On to ATTAAGCC, for which the binding signal was 12.8 upbm affinity estimate (log intensity, higher = more binding, comparable within an allelic series) with CRX [1]; 12.8 upbm affinity estimate (log intensity, higher = more binding, comparable within an allelic series) in the experiment with CRX [2]; 12.2 upbm affinity estimate (log intensity, higher = more binding, comparable within an allelic series) with CRX [3].
In the case of ACTGCTGG, the binding signal with CRX [1] was 8.37 upbm affinity estimate (log intensity, higher = more binding, comparable within an allelic series); with CRX [2], 8.49 upbm affinity estimate (log intensity, higher = more binding, comparable within an allelic series); with CRX [3], 8.37 upbm affinity estimate (log intensity, higher = more binding, comparable within an allelic series).
For the sequence GGTTGCCA, the binding signal in the experiment with CRX [1] was 8.28 upbm affinity estimate (log intensity, higher = more binding, comparable within an allelic series); with CRX [2] it was 8.39 upbm affinity estimate (log intensity, higher = more binding, comparable within an allelic series); with CRX [3] it was 8.41 upbm affinity estimate (log intensity, higher = more binding, comparable within an allelic series).
As to CCAGTGCA, the binding signal with CRX [1] was 8.15 upbm affinity estimate (log intensity, higher = more binding, comparable within an allelic series); in the experiment with CRX [2], 8.21 upbm affinity estimate (log intensity, higher = more binding, comparable within an allelic series); with CRX [3], 8.38 upbm affinity estimate (log intensity, higher = more binding, comparable within an allelic series).
As to CCGGTCGA, the binding signal with CRX [1] is 8.51 upbm affinity estimate (log intensity, higher = more binding, comparable within an allelic series); with CRX [2], 8.46 upbm affinity estimate (log intensity, higher = more binding, comparable within an allelic series); with CRX [3], 8.45 upbm affinity estimate (log intensity, higher = more binding, comparable within an allelic series).
In the case of GCTATTTA, the binding signal in the experiment with CRX [1] is 10.3 upbm affinity estimate (log intensity, higher = more binding, comparable within an allelic series); with CRX [2] it was 10.1 upbm affinity estimate (log intensity, higher = more binding, comparable within an allelic series); with CRX [3] it was 10 upbm affinity estimate (log intensity, higher = more binding, comparable within an allelic series).
Turning to AGAATCCC, the binding signal in the experiment with CRX [1] was 10.2 upbm affinity estimate (log intensity, higher = more binding, comparable within an allelic series); in the experiment with CRX [2] it was 10 upbm affinity estimate (log intensity, higher = more binding, comparable within an allelic series); in the experiment with CRX [3], 10.1 upbm affinity estimate (log intensity, higher = more binding, comparable within an allelic series).
In the case of AAGTATAA, the binding signal with CRX [1] is 10.6 upbm affinity estimate (log intensity, higher = more binding, comparable within an allelic series); with CRX [2] it was 10.5 upbm affinity estimate (log intensity, higher = more binding, comparable within an allelic series); with CRX [3], 10.2 upbm affinity estimate (log intensity, higher = more binding, comparable within an allelic series).
As for GAAGTTCC, the binding signal with CRX [1] was 8.51 upbm affinity estimate (log intensity, higher = more binding, comparable within an allelic series); in the experiment with CRX [2], 8.44 upbm affinity estimate (log intensity, higher = more binding, comparable within an allelic series); in the experiment with CRX [3], 8.28 upbm affinity estimate (log intensity, higher = more binding, comparable within an allelic series).
